The values below come from PubChem BioAssay (EPA / NIEHS).

Records with an inconclusive call do not appear. Active and inactive are the calls of the source. Rule for the calls: active = hit-call score of the fitted dose curve at least 0.9, where 1 is the maximum; inconclusive = response in the unintended direction; inactive = score below 0.9.

One may read the AC50 as the concentration giving half of the maximal activity seen.

The target in one assay is Adra2b (gene 24174) (UniProt P19328). Put plainly: NVS_GPCR_rmAdra2B: NovaScreen (NVS) G Protein-Coupled Receptor Assay for hybird cells Adrenergic, Alpha 2B Receptor (Adra2B) (AID 2283306). Summed up:
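Compounds screened first at 25 uM in duplicate, with actives followed up in concentration-response; specific radioligand displacement from hybrid neuroglioma/blastoma cell membrane preparations measured by filter scintillation counting after 1 h, normalized to DMSO.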

Assay [1] addresses rat Opioid Receptor, Non-selective Binding, Oprm1 (gene 25601) (UniProt P33535). The experiment in a line: NVS_GPCR_rOpiate_NonSelective: NovaScreen (NVS) G Protein-Coupled Receptor Assay for rat Opioid Receptor, Non-selective Binding (AID 2283318). Summed up: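 Filter-based radioligand displacement using rat forebrain membrane preparations, measured 1.5 h post-dosing. Single-concentration duplicate screen at 25 uM, follow-up in concentration series; activity taken as signal loss relative to DMSO.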

Assay [2] concerns the target Sodium channel protein type 1 subunit alpha (Rattus norvegicus) (UniProt P04774). Put plainly: NVS_IC_rNaCh_site2: NovaScreen (NVS) Ion Channel Assay for rat Sodium Channel, Site 2 (NaCh) (AID 2283322).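 Note: hit means loss of radioligand binding signal relative to DMSO so AC50 marks displacement.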 The gist of the method: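 Initial duplicate single-point testing at 25 uM, followed by concentration-response runs for actives. Binding of radioligand to rat forebrain membranes quantified after 1 h via filter-based radiodetection.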

For assay [3], the target named is rat Glutamate, NMDA Agonist Site (GluNMDA), Grin1 (gene 24408) (UniProt P35439). The experiment in a line: NVS_LGIC_rGluNMDA_Agonist: NovaScreen (NVS) Ligand-Gated Ion Channel Assay for rat Glutamate, NMDA Agonist Site (GluNMDA) (AID 2283327). Summed up:
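Radioligand displacement at the agonist site on rat forebrain membrane preparations, read by filter scintillation after 1 h. Chemicals were first run at 25 uM in duplicate; those passing threshold were titrated to a 50 uM maximum.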

For assay [4], the target named is rat Neurokinin-3 Receptor (NK3), Tacr3 (gene 24808) (UniProt P16177). The experiment in a line: NVS_GPCR_rNK3: NovaScreen (NVS) G Protein-Coupled Receptor Assay for rat Neurokinin-3 Receptor (NK3) (AID 2283310). The gist of the method: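 Filter-based radioligand displacement on rat cortex membrane preparations, read by scintillation 2 h post-dose. Chemicals first tested in duplicate at 25 uM; actives followed up in concentration series with a 50 uM maximum.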
rat Neurokinin-3 Receptor (NK3), Tacr3 (gene 24808), sequence (P16177 whole entry, looked up): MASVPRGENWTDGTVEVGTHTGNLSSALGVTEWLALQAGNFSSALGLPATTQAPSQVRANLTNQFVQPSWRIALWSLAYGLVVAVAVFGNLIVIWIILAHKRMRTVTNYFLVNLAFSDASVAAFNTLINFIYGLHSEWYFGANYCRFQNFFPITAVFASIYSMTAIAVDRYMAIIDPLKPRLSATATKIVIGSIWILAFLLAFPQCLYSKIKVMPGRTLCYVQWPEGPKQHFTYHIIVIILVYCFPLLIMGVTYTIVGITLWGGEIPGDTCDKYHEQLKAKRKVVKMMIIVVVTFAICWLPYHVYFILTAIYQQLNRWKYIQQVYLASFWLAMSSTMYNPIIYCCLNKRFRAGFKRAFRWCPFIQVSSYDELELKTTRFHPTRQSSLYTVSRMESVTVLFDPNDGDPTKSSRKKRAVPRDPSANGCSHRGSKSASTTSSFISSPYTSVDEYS

Assay [5] deals with rat Opioid Receptor, Non-selective Sodium (Na+) Binding, Oprm1 (gene 25601) (UniProt P33535). The experiment in a line: NVS_GPCR_rOpiate_NonSelectiveNa: NovaScreen (NVS) G Protein-Coupled Receptor Assay for rat Opioid Receptor, Non-selective Sodium (Na+) Binding (AID 2283311). The gist of the method: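 Filtration radioligand binding on rat forebrain membrane preparations, read 1.5 h after dosing. Single-concentration 25 µM primary screen in duplicate, followed by singleton concentration series to 50 µM max for actives; DMSO baseline.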
rat Opioid Receptor, Non-selective Sodium (Na+) Binding, Oprm1 (gene 25601), sequence (P33535 whole entry, looked up): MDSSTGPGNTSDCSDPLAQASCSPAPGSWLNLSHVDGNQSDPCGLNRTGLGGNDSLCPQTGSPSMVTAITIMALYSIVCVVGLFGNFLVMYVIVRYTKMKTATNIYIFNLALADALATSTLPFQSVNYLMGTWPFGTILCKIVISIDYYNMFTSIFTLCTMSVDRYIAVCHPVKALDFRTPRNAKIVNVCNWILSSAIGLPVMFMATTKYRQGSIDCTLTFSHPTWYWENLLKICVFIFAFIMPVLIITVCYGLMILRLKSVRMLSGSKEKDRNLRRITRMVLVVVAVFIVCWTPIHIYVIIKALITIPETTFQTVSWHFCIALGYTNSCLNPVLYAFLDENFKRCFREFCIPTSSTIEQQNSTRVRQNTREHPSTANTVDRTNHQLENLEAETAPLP

In assay [6] the target is rat Somatostatin Receptor (SST), Sstr1 (gene 25033) (UniProt P28646). The experiment in a line: NVS_GPCR_rSST: NovaScreen (NVS) G Protein-Coupled Receptor Assay for rat Somatostatin Receptor (SST) (AID 2283314). Summed up:
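Single-concentration duplicate screen (25 uM), then concentration-response up to 50 uM for chemicals passing a threshold such as 30% inhibition. Membranes came from rat forebrain. Binding was measured 1 h post-dose by filter radiodetection and scintillation, relative to DMSO.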

Assay [7] has as its target rat Vasopressin 1 Receptor (V1), Avpr1a (gene 25107) (UniProt P30560). The experiment in a line: NVS_GPCR_rV1: NovaScreen (NVS) G Protein-Coupled Receptor Assay for rat Vasopressin 1 Receptor (V1) (AID 2283316). Summed up:
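Concentration-response up to 50 uM for chemicals passing a threshold such as 30% inhibition in an initial duplicate 25 uM screen. Displacement of radioligand from rat liver membranes measured after 1.5 h by filtration and scintillation.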

The test system of another assay is NCBI gene 24521. The experiment in a line: NVS_IC_rKATPCh: NovaScreen (NVS) Ion Channel Assay for rat Potassium Channel, ATP-Sensitive (KATPCh) (AID 2283319). Summed up: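 Primary duplicate screen at 25 uM, then singleton concentration series to 50 uM maximum, in a rat cortex membrane radioligand displacement assay. Binding measured by filtration and scintillation 2 h post-dose; DMSO baseline.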

For assay [8], the target named is rat Glutamate, AMPA Site (AMPA), Gria1 (gene 50592) (UniProt P19490). The experiment in a line: NVS_LGIC_rAMPA: NovaScreen (NVS) Ligand-Gated Ion Channel Assay for rat Glutamate, AMPA Site (AMPA) (AID 2283324). Summed up:
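Screening at 25 uM in duplicate preceded concentration series reaching 50 uM for qualifying compounds. Radioligand displacement on rat forebrain membranes, 1 h, filter-based scintillation readout; reduced binding relative to DMSO.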

Assay [9] deals with rat Gamma-Aminobutyric Acid Type A Receptor, Non-Selective (GABAR-NonSelective), Gabra1 (gene 29705) (UniProt P62813). The experiment in a line: NVS_LGIC_rGABAR_NonSelective: NovaScreen (NVS) Ligand-Gated Ion Channel Assay for rat Gamma-Aminobutyric Acid Type A Receptor, Non-Selective (GABAR-NonSelective) (AID 2283326). Summed up: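 Compounds were first screened in duplicate at 25 uM, with actives run as singleton concentration series (max 50 uM). Binding of a radioligand to rat whole-brain GABA-A preparation was measured by filtration and scintillation counting after 1 h, DMSO baseline.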
rat Gamma-Aminobutyric Acid Type A Receptor, Non-Selective (GABAR-NonSelective), Gabra1 (gene 29705), sequence (P62813 whole entry, looked up): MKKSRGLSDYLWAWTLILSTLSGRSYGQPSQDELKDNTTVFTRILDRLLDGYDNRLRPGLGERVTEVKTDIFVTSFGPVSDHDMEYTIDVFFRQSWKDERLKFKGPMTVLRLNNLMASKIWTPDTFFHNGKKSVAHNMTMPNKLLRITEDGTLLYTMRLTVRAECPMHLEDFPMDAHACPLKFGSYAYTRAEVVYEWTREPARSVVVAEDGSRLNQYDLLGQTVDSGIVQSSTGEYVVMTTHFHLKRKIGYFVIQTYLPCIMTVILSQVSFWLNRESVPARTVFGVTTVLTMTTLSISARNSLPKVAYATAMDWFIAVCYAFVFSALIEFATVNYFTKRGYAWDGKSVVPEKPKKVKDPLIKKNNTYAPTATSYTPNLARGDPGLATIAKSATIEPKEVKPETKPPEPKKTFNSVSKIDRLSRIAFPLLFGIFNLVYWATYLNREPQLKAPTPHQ

For assay [10], the target named is rat Gamma-Aminobutyric Acid Type B Receptor (GABBR), Gabbr1 (gene 81657) (UniProt Q9Z0U4). Put plainly: NVS_GPCR_rGABBR: NovaScreen (NVS) G Protein-Coupled Receptor Assay for rat Gamma-Aminobutyric Acid Type B Receptor (GABBR) (AID 2283301). Summed up:
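Rat cortical membrane preparation, competitive radioligand binding for 1 h with filtration and scintillation readout. Actives from duplicate single-point 25 uM screening proceeded to concentration series with 50 uM top concentration.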

Assay [11] has as its target rat Histamine Receptor (H3), Hrh3 (gene 85268) (UniProt Q9QYN8). The experiment in a line: NVS_GPCR_rH3: NovaScreen (NVS) G Protein-Coupled Receptor Assay for rat Histamine Receptor (H3) (AID 2283303). Summed up:
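Filter-binding radioligand competition on rat forebrain membranes, 1 h incubation; compounds screened at 25 µM in duplicate and followed in concentration series to 50 µM, loss of bound signal vs DMSO.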

Assay [12] has as its target rat Neonicotinoid receptor (NNR), Chrna7 (gene 25302) (UniProt Q05941). The experiment in a line: NVS_LGIC_rNNR_BungSens: NovaScreen (NVS) Ligand-Gated Ion Channel Assay for rat Neonicotinoid receptor (NNR) (AID 2283315). Summed up:
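Rat cortical membrane preparation incubated 2.5 h with tritiated or iodinated radioligand and test chemical. Bound radioactivity was filtered and counted by scintillation, and displacement was analysed against DMSO.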

Assay [13] addresses rat Neurokinin-1 Receptor (NK1), Tacr1 (gene 24807) (UniProt P14600). Put plainly: NVS_GPCR_rNK1: NovaScreen (NVS) G Protein-Coupled Receptor Assay for rat Neurokinin-1 Receptor (NK1) (AID 2283309). The gist of the method: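 Competitive radioligand binding to NK1 in rat submaxillary membranes, 1 h incubation, filtration and scintillation read-out. Compounds first screened at 25 uM in duplicate, then concentration-response for actives; signal loss relative to DMSO.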

Assay [14] is described as follows: NVS_IC_rCaDHPRCh_L: NovaScreen (NVS) Ion Channel Assay for rat Calcium Channel, Type L, Dihydropyridine Site (CaDHPRCh_L) (AID 2283320). The gist of the method:
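Rat cortex membrane preparation; dihydropyridine-site radioligand displacement read 1 h post-dose by filtration and scintillation. Primary single-point screen 25 uM in duplicate, then concentration series to 50 uM maximum; DMSO as negative control.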

In assay [15] the target is bovine Gamma-Aminobutyric Acid Type A Receptor BDZ, alpha 5 site (GABARa5), GABRA5 (gene 523515) (UniProt Q08E50). The experiment in a line: NVS_LGIC_bGABARa5: NovaScreen (NVS) Ligand-Gated Ion Channel Assay for bovine Gamma-Aminobutyric Acid Type A Receptor BDZ, alpha 5 site (GABARa5) (AID 2283323). Summed up:
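Tested first in duplicate at a single 25 uM, with hits re-run in concentration series to a 50 uM maximum. Bovine hippocampal membranes; specific radioligand displacement measured by filter scintillation counting 1 hr post-dose.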

The target in assay [16] is rat Thyrotropin Releasing Hormone Receptor (TRH), Trhr (gene 25570) (UniProt Q01717). Put plainly: NVS_GPCR_rTRH: NovaScreen (NVS) G Protein-Coupled Receptor Assay for rat Thyrotropin Releasing Hormone Receptor (TRH) (AID 2283329).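 Note: hit means lower bound tracer signal versus DMSO baseline.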 The gist of the method: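 Competitive radioligand binding on rat forebrain membrane preparations, with filtration and scintillation readout after 4 h. Primary testing in duplicate at 25 uM; actives confirmed in concentration-response. DMSO defined baseline.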

rat Somatostatin Receptor (SST), Sstr1 (gene 25033), sequence (P28646 whole entry, looked up): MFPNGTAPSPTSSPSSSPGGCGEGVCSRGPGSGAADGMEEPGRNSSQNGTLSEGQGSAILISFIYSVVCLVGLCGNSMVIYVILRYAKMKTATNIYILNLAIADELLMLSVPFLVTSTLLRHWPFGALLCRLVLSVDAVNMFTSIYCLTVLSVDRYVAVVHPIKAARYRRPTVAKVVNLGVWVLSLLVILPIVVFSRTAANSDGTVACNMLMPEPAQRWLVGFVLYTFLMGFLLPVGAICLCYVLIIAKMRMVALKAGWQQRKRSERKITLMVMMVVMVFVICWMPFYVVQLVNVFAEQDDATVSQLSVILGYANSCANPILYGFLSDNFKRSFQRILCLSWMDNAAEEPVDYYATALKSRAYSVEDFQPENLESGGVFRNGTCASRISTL
rat Opioid Receptor, Non-selective Binding, Oprm1 (gene 25601), sequence (P33535 whole entry, looked up): as the sequence (P33535 whole entry, looked up) above
Adra2b (gene 24174), sequence (P19328 whole entry, looked up): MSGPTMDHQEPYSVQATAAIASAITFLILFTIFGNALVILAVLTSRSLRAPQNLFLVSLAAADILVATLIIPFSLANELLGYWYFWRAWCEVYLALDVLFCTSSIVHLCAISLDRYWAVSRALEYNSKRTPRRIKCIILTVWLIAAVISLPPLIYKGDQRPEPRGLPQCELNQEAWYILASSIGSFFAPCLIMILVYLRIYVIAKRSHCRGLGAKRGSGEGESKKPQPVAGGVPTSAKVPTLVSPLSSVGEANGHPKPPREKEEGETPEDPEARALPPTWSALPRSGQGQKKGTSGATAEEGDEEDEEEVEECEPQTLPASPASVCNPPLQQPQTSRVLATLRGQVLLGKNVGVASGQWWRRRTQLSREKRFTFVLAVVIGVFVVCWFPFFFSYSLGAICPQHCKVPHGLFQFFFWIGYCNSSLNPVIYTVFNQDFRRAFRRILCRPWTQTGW
rat Neurokinin-1 Receptor (NK1), Tacr1 (gene 24807), sequence (P14600 whole entry, looked up): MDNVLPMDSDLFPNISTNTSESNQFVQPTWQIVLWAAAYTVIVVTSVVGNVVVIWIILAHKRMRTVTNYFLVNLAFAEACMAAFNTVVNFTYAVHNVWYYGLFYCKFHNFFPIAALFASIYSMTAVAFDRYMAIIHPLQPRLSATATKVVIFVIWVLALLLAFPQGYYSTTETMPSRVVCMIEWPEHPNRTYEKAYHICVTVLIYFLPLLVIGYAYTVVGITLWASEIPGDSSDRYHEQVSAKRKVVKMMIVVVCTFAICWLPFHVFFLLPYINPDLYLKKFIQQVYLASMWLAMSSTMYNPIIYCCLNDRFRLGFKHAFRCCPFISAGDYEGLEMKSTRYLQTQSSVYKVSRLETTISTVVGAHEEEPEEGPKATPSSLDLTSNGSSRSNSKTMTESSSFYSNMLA
rat Neonicotinoid receptor (NNR), Chrna7 (gene 25302), sequence (Q05941 whole entry, looked up): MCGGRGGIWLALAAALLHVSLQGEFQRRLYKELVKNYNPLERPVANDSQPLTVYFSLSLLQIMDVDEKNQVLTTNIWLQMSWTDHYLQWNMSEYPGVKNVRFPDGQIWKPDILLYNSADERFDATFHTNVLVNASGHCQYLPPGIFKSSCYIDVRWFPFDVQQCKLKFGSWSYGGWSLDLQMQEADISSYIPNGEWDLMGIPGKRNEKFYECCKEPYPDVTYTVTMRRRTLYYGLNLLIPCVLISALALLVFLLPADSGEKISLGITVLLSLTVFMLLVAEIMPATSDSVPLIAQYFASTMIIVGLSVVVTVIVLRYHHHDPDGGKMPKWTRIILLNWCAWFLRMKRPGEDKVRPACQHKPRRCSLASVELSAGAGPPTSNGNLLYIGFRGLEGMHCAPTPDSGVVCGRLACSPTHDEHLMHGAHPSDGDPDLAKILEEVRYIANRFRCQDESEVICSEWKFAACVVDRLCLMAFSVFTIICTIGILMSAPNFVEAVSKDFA
rat Vasopressin 1 Receptor (V1), Avpr1a (gene 25107), sequence (P30560 whole entry, looked up): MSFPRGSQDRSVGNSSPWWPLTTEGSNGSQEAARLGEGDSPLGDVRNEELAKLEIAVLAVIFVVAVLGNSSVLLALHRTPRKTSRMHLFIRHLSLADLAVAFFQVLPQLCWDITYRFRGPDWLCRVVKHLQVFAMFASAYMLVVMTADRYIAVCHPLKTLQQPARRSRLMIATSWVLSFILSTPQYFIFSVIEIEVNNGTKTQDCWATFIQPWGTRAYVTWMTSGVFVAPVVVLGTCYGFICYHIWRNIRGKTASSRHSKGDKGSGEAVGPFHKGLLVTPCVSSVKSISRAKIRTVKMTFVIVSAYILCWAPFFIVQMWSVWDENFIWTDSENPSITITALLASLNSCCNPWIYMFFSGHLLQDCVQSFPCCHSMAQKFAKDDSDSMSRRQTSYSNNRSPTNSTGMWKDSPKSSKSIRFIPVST
bovine Gamma-Aminobutyric Acid Type A Receptor BDZ, alpha 5 site (GABARa5), GABRA5 (gene 523515), sequence (Q08E50 whole entry, looked up): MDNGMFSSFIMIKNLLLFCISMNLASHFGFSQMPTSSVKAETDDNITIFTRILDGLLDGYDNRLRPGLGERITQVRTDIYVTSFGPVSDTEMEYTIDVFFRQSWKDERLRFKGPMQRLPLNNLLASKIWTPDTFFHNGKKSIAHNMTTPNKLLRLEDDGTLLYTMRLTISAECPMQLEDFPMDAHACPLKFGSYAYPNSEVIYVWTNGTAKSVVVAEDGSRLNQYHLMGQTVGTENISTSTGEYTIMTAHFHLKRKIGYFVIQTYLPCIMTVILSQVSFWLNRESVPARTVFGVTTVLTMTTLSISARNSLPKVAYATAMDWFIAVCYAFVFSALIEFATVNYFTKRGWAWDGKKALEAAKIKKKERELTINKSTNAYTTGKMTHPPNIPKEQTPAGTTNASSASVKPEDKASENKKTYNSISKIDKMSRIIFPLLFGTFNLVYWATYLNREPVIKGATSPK
rat Histamine Receptor (H3), Hrh3 (gene 85268), sequence (Q9QYN8 whole entry, looked up): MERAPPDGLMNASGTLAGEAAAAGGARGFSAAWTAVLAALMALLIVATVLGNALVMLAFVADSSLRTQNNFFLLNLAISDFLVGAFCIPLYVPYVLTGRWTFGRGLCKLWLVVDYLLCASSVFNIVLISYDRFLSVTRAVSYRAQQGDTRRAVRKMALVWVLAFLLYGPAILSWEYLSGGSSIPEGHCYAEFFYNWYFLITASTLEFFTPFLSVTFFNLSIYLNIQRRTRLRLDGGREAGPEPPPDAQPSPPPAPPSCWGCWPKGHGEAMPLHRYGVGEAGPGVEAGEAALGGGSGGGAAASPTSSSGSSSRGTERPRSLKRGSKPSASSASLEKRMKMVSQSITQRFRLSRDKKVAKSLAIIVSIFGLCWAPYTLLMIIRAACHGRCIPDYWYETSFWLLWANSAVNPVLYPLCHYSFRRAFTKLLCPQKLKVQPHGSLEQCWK

With `NC(=Nc1ccccc1)Nc1ccccc1`, the AC50 in the assay with Adra2b (gene 24174) was 11.7 µM (active). Moreover, the compound was classed as inactive in [1], in assay [2] and in [3].
In the case of `COc1ccc(OC(F)(F)F)cc1CN[C@H]1CCCN[C@H]1c1ccccc1`, the AC50 with Adra2b (gene 24174) was 9.2 µM (active); in [4], 12.5 µM (active); in assay [6], 8.11 µM (active); in assay [1], 25 µM (active); in assay [2] it was 0.623 µM (active); in assay [9] it was 2 µM (active). Further, the compound was classed as inactive (in assay [5]; in assay [7]; in the assay on NCBI gene 24521; in [8]).
As to `NCCOCCOCCN`, the compound was classed as inactive in assay [10].
Turning to `O=C(N[C@@H](c1ccccc1)[C@@H]1CCCCN1)c1cccc(C(F)(F)F)c1Cl`, in [11], the compound was classed as inactive. The AC50 was 31.4 µM (active) in assay [5], 6.67 µM (active) in [6], 12.8 µM (active) in assay [1] and 1.27 µM (active) in assay [2].
`CCCCCCC(C=O)=Cc1ccccc1`: in assay [6], the result was inactive.
With `CCCC[C@H]1CN(CC2CCOCC2)C(=O)OC12CCN(C1(C)CCN(C(=O)c3c(C)ncnc3C)CC1)CC2`, the half-maximal activity concentration (AC50) in [12] was 4.46 µM (active).
With `Cc1ccc(-c2cc(C(F)(F)F)nn2-c2ccc(S(N)(=O)=O)cc2)cc1`, the outcome (in the assay with Adra2b (gene 24174); in assay [5]) was inactive.
With `CN(C)C(=O)NC1(c2ccccc2)CCN(CCC[C@]2(c3ccc(Cl)c(Cl)c3)CCCN(C(=O)c3ccccc3)C2)CC1`, the AC50 is 10.5 µM (active) in assay [13]; 0.0731 µM (active) in [4]; 2.12 µM (active) in assay [5]; 2.23 µM (active) in [1]; 0.988 µM (active) in [14]; 0.327 µM (active) in [2].
For `CCC(C)N(C)C(=O)c1cc2ccccc2c(-c2ccccc2Cl)n1` (stereo unspecified), the AC50 was 6.96 µM (active) in assay [4] and 7.4 µM (active) in [7]. Moreover, the call in [15] was inactive.
Consider `NC=O`, for which, in assay [13], the compound was called inactive.
With `O=C(O)c1cccnc1`, the result in [12] was inactive.
Consider `COC(=O)[C@H]1[C@H]2C[C@@H]3c4[nH]c5cc(OC)ccc5c4CCN3C[C@H]2C[C@@H](OC(=O)c2cc(OC)c(OC)c(OC)c2)[C@@H]1OC`, for which the AC50 in assay [4] was 10.6 µM (active); in assay [5], 21.1 µM (active); in [1], 8.39 µM (active); in assay [14], 11.6 µM (active); in [2], 5.49 µM (active).
Regarding `CCCCc1nc2cccnc2n1Cc1ccc(-c2ccccc2-c2nnn[nH]2)cc1`, the call in [13], in assay [12], in [15] and in [16] was inactive. Also, in [4], the half-maximal activity concentration (AC50) is 5.16 µM (active).
As to `CCc1nc(N)nc(N)c1-c1ccc(Cl)cc1`, the AC50 with Adra2b (gene 24174) is 5.45 µM (active); in [12], 10.4 µM (active); in assay [2], 3.65 µM (active); in assay [9], 0.0648 µM (active). For the same compound, the compound was called inactive in assay [5] and in assay [1].
